In PubChem BioAssay (NCATS):
Results filed as inconclusive are left out. A call without a number means that no potency is given here. The source made the active and inactive calls. The call rests on the fitted dose curve; in most records, active means well fitted inhibition curve with a large enough effect; inconclusive means small, poorly fitted or top-dose-only effect; inactive means flat fitted curve, though single readings scatter.

Legend:
Test in all cases: qHTS profiling for inhibitors of Plasmodium falciparum proliferation (AID 504749); further: nearly all actives have a fitted effect of over 60% in size
Details in all cases: P. falciparum in erythrocytes, SYBR Green DNA, 72 h; series mostly up to 28.7 µM
CP329 = test system: CP329
Procedure, shortened: (§1)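 P. falciparum-infected erythrocytes (0.3% parasitemia, 2.5% hematocrit) incubated with compound 72 h at 37 C, 5% CO2. Parasite DNA detected by SYBR Green after lysis, overnight at room temperature; normalised to 0.29 uM artemisinin and DMSO.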

CP335 = test system: CP335
Procedure, shortened: as §1

DFO2036 = test system: DFO2036
Procedure, shortened: as §1

DIV14 = test system: DIV14
Procedure, shortened: as §1

DIV17 = test system: DIV17
Procedure, shortened: as §1

DIV30 = test system: DIV30
Procedure, shortened: as §1

Dd2 = test system: Dd2
Procedure, shortened: as §1

ECU = test system: ECU
Procedure, shortened: as §1

FAB9 = test system: FAB9
Procedure, shortened: as §1

GB4 = test system: GB4
Procedure, shortened: as §1
Potency means the concentration at half of the fitted maximal effect.

Row | SMILES | Potency (CP329) | Potency (CP335) | Potency (DFO2036) | Potency (DIV14) | Potency (DIV17) | Potency (DIV30) | Potency (Dd2) | Potency (ECU) | Potency (FAB9) | Potency (GB4)
1 | COc1nc(C)nc(Cl)c1NC1=NCCN1 | inactive | inactive | inactive | inactive | inactive | inactive | inactive | inactive | inactive | inactive
2 | CC(C)Cc1ccc(C(C)C(=O)O)cc1 (configuration not stated) | inactive | inactive | inactive | inactive | inactive | inactive | inactive | inactive | inactive | inactive
3 | COc1ccccc1OCC(O)CN1CCN(CC(=O)Nc2c(C)cccc2C)CC1 (configuration not stated) | inactive | inactive | inactive | inactive | inactive | inactive | inactive | inactive | inactive | inactive
4 | NCCCCCC(=O)O | inactive | inactive | inactive | inactive | inactive | inactive | inactive | inactive | inactive | inactive
5 | Clc1ccc2nsnc2c1NC1=NCCN1 | inactive | inactive | inactive | inactive | inactive | inactive | inactive | inactive | inactive | inactive
6 | Cc1cc(C(C)(C)C)c(O)c(C)c1CC1=NCCN1 | inactive | inactive | inactive | inactive | inactive | inactive | inactive | inactive | inactive | inactive
7 | CS(=O)(=O)Nc1ccc([N+](=O)[O-])cc1Oc1ccccc1 | inactive | inactive | inactive | inactive | inactive | inactive | inactive | inactive | inactive | inactive
8 | CN(C)CCC=C1c2ccccc2C=Cc2ccccc21 | inactive |  | inactive | 2.39 µM (active) | 3.79 µM (active) |  |  | inactive | inactive | 
9 | CCOC(=O)Nc1ccc(NCc2ccc(F)cc2)nc1N |  | 6.01 µM (active) |  | 15.1 µM (active) | 15.1 µM (active) | 16.9 µM (active) | 12.6 µM (active) | 11.2 µM (active) |  | 
10 | O=C(Nc1ccc([N+](=O)[O-])cc1Cl)c1cc(Cl)ccc1O |  | 1.51 µM (active) |  | 1.07 µM (active) | 1.2 µM (active) |  | 0.891 µM (active) | 1 µM (active) | inactive | 1.35 µM (active)
11 | CC1(CN2CCC(n3c(=O)[nH]c4ccccc43)CC2)OCc2ccccc2-n2cccc21 (configuration not stated) | inactive |  |  | 9.53 µM (active) | 13.5 µM (active) | 13.5 µM (active) | 11.2 µM (active) | 10 µM (active) | inactive | 
12 | CC(C)NCC(O)c1ccc(O)c(O)c1 (configuration not stated) | inactive | inactive | inactive |  | inactive | inactive | inactive | inactive | inactive | 
13 | CC(COc1ccccc1)N(CCCl)Cc1ccccc1 (configuration not stated) |  |  | inactive |  | 6.01 µM (active) |  |  |  | inactive | 
14 | CNCCCC12CCC(c3ccccc31)c1ccccc12 | inactive | inactive | inactive |  | 10.7 µM (active) |  |  | inactive | inactive | 8.49 µM (active)
15 | CCC1(c2ccccc2)C(=O)NCNC1=O | inactive |  | inactive | inactive | inactive | inactive | inactive | inactive | inactive | inactive
16 | Clc1ccc(C(c2ccccc2Cl)C(Cl)Cl)cc1 (configuration not stated) |  |  | inactive |  |  |  | inactive | inactive | inactive | 
17 | COc1ccccc1N1CCN(CC(O)COc2cccc3ccccc23)CC1 (configuration not stated) | inactive | inactive | inactive |  |  | inactive | inactive | inactive | inactive | 
18 | NC(=O)OCC(COC(N)=O)c1ccccc1 | inactive |  | inactive | inactive | inactive | inactive | inactive | inactive | inactive | inactive
19 | CC12CC3CC(C)(C1)CC(N)(C3)C2 | inactive | inactive | inactive |  |  | inactive | 5.01 µM (active) | inactive | inactive | 
20 | CCCCc1oc2ccccc2c1C(=O)c1cc(I)c(OCCN(CC)CC)c(I)c1 |  | 9.53 µM (active) |  | 7.57 µM (active) | 13.5 µM (active) | 8.49 µM (active) | 11.2 µM (active) | 8.91 µM (active) |  | 9.53 µM (active)
21 | CN1CCC(=C2c3ccccc3C=Cc3ccccc32)CC1 | inactive |  | inactive |  |  | inactive |  | inactive | inactive | 
22 | Clc1ccc2c(c1)C(N1CCNCC1)=Nc1ccccc1O2 | inactive |  |  |  |  | inactive |  |  | inactive | 
23 | CN1CCC(=C2c3ccccc3CC(=O)c3sccc32)CC1 |  |  | inactive | 5.36 µM (active) | 6.01 µM (active) |  | 4.47 µM (active) | 7.08 µM (active) | 6.31 µM (active) | 1.51 µM (active)

Row | SMILES | Potency (CP329) | Potency (CP335) | Potency (DFO2036) | Potency (DIV14) | Potency (DIV17) | Potency (DIV30) | Potency (Dd2) | Potency (ECU) | Potency (FAB9) | Potency (GB4)
24 | CCCNCC(O)COc1ccccc1C(=O)CCc1ccccc1 (configuration not stated) | 6.75 µM (active) | 3.01 µM (active) | 1 µM (active) |  | 0.536 µM (active) | 1.69 µM (active) | 1 µM (active) | 0.708 µM (active) | 1.78 µM (active) | 0.675 µM (active)
25 | CN(C)CCOC(c1ccccc1)c1ccccc1 | inactive | inactive | inactive |  |  |  |  | inactive | inactive | 
26 | COc1cc2c(c(OC)c1OC)-c1ccc(OC)c(=O)cc1[C@@H](NC(C)=O)CC2 | inactive |  | inactive | inactive | inactive | inactive | inactive | inactive | inactive | inactive
27 | Cn1ccc2cc3c(cc21)CCN3C(=O)Nc1cccnc1 |  |  |  | 12 µM (active) |  |  | inactive |  | inactive | 15.1 µM (active)
28 | O=C1c2c(O)ccc(O)c2C(=O)c2c(NCCNCCO)ccc(NCCNCCO)c21 |  | 2.87 µM (active) | 2.51 µM (active) | 4.55 µM (active) | 2.56 µM (active) | 5.1 µM (active) | 1.58 µM (active) |  |  | 2.87 µM (active)
29 | Nc1c2c(nc3ccccc13)CCCC2 |  |  |  |  | 6.75 µM (active) | inactive | inactive | inactive | inactive | 
30 | O=C(c1ccc(OCCN2CCCCC2)cc1)c1c(-c2ccc(O)cc2)sc2cc(O)ccc12 |  | 6.75 µM (active) |  | 12 µM (active) | 15.1 µM (active) |  | 14.1 µM (active) |  |  | 8.49 µM (active)
31 | CC#C[C@]1(O)CC[C@H]2[C@@H]3CCC4=CC(=O)CCC4=C3[C@@H](c3ccc(N(C)C)cc3)C[C@@]21C |  | 13.5 µM (active) |  | 12 µM (active) | 8.49 µM (active) | 15.1 µM (active) | 12.6 µM (active) | 8.91 µM (active) |  | 15.1 µM (active)
32 | COC(=O)Nc1nc2ccc(C(=O)c3cccs3)cc2[nH]1 | inactive | inactive | inactive |  |  | inactive | inactive | inactive | inactive | inactive
33 | CC(C)NCC(O)COc1ccc(CCOCC2CC2)cc1 (configuration not stated) | inactive |  |  |  |  |  |  |  | inactive | 
34 | COc1ccc(CCN(C)CCCC(C#N)(c2ccc(OC)c(OC)c2)C(C)C)cc1OC (configuration not stated) |  |  | inactive | inactive |  |  |  | inactive | inactive | inactive
35 | O=c1c(O)c(-c2ccc(O)c(O)c2)oc2cc(O)cc(O)c12 |  |  |  | 15.1 µM (active) |  |  |  | inactive |  | 12 µM (active)
36 | CN(C)C(=N)N=C(N)N | inactive | inactive | inactive |  |  |  | inactive | inactive | inactive | 
37 | O=c1[nH]cc(F)c(=O)[nH]1 |  |  | inactive |  |  |  |  |  | inactive | 12 µM (active)
38 | COc1ccccc1OCCNCC(O)COc1cccc2[nH]c3ccccc3c12 (configuration not stated) | inactive |  | 14.1 µM (active) | 13.5 µM (active) |  |  |  | 10 µM (active) | inactive | 
39 | CN(Cc1cnc2nc(N)nc(N)c2n1)c1ccc(C(=O)N[C@@H](CCC(=O)O)C(=O)O)cc1 | inactive |  |  |  |  | inactive |  | 0.112 µM (active) | 0.0316 µM (active) | 
40 | Cc1ccc(-c2cc(C(F)(F)F)nn2-c2ccc(S(N)(=O)=O)cc2)cc1 |  |  |  |  |  |  | inactive | 10 µM (active) | inactive | 13.5 µM (active)
41 | CC[C@@]1(O)C(=O)OCc2c1cc1n(c2=O)Cc2cc3c(CN(C)C)c(O)ccc3nc2-1 | 6.75 µM (active) | 4.78 µM (active) | 5.62 µM (active) |  |  |  | 10 µM (active) | 3.98 µM (active) | inactive | 5.36 µM (active)
42 | Cc1cc(C(C)(C)C)cc(C)c1CC1=NCCN1 | inactive | inactive | inactive |  |  | inactive | inactive | inactive | inactive | 
43 | O=C(c1ccc(F)cc1)C1CCN(CCn2c(=O)[nH]c3ccccc3c2=O)CC1 | inactive | inactive | inactive |  |  | inactive |  | inactive | inactive | inactive
44 | CN(C)CCCN1c2ccccc2CCc2ccc(Cl)cc21 | inactive |  | inactive | 1.51 µM (active) | 3.38 µM (active) |  |  |  | inactive | 8.49 µM (active)
45 | NC12CC3CC(CC(C3)C1)C2 | inactive |  | inactive | inactive | inactive | inactive | inactive | inactive | inactive | 
46 | NC(=O)NO | inactive | inactive | inactive |  | inactive | inactive | inactive | inactive | inactive | inactive
